The results in this text go back to PubChem BioAssay (NCI).

The panel holds about 83,000 compounds, 20% with a hit somewhere; the sample as a whole holds those more often.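 Interpretation: 100, growth as untreated; towards 0, rising growth inhibition; 0, no net growth; 0 to -100, cell death. Compounds scoring below 10 were considered active.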 A number with no mark means an inactive call. Calls of active or inactive are those of the source.

Test systems include DU-145 prostate; K-562 leukemia; MALME-3M melanoma; MDA-MB-231 breast; RXF 393 renal; SF-268 CNS; SF-295 CNS; SF-539 CNS; UACC-257 melanoma; M14 melanoma.
What all share (assay): NCI-60 one-dose screen, 48 h (100 = growth as untreated, 0 = no growth, -100 = all killed)
Holding throughout (details): 10 µM unless noted

As for `CC(C)(C)n1cc(-c2ccnc(NCCNS(=O)(=O)c3cccc(F)c3)c2)c(-c2ccccc2)n1`, the growth was 96.1% in the assay with DU-145 prostate; 44.2% with K-562 leukemia; 107% in the assay with MALME-3M melanoma; 87% with MDA-MB-231 breast; 96.8% in the assay with RXF 393 renal; 97.7% in the assay on SF-268 CNS. Further, the growth was 76.8% in the assay with SF-295 CNS, 88.1% in the assay on SF-539 CNS, 98.9% with UACC-257 melanoma and 94.8% in the assay on M14 melanoma.

Consider `COc1ccc(-c2nc(SCC(C)C)nc(N/N=C\c3ccc(F)cc3)c2C#N)cc1`, for which the growth is 94.3% in the assay on DU-145 prostate; 94% with K-562 leukemia; 81% in the assay on MALME-3M melanoma; 93.1% in the assay with MDA-MB-231 breast; 111% in the assay with RXF 393 renal; 86.6% in the assay on SF-268 CNS. Moreover, the growth was 75.8% with SF-295 CNS, 91.6% in the assay on SF-539 CNS, 102% in the assay on UACC-257 melanoma and 92.7% with M14 melanoma.

For `CCOC(=O)c1cc2c(=O)oc3ccccc3c2oc1=O`, the growth was 116% in the assay with DU-145 prostate; 122% in the assay with K-562 leukemia; 105% in the assay on MALME-3M melanoma; 101% with MDA-MB-231 breast; 99.8% in the assay on RXF 393 renal; 108% in the assay with SF-268 CNS. For the same compound, the growth with SF-295 CNS is 110%; in the assay on SF-539 CNS it was 100%; in the assay on UACC-257 melanoma, 105%; with M14 melanoma, 118%.

Take `CN(CCOc1ccc(C#N)cc1)CCOc1ccc(C#N)cc1`: the growth in the assay with DU-145 prostate is 94.3%; with K-562 leukemia, 101%; in the assay on MALME-3M melanoma it was 76.5%; with MDA-MB-231 breast, 71.2%; in the assay on RXF 393 renal, 53.7%; in the assay with SF-268 CNS it was 103%. Also, the growth with SF-295 CNS is 483%; in the assay on SF-539 CNS, 96.1%; in the assay on UACC-257 melanoma it was 65.8%; with M14 melanoma, 65.2%.

Consider `COC(=O)[C@H]1CCCN1C[C@@H](O)CN1C(=O)/C(=C\c2cc(OC)c(OC)c(OC)c2)c2ccccc21`, for which the growth with DU-145 prostate was 99.6%; in the assay on K-562 leukemia it was 81.4%; in the assay on MALME-3M melanoma it was 100%; in the assay on MDA-MB-231 breast it was 102%; in the assay on RXF 393 renal, 114%; in the assay on SF-268 CNS it was 99.8%. The growth with SF-295 CNS was 105%; in the assay on SF-539 CNS it was 111%; in the assay on UACC-257 melanoma it was 90.6%; with M14 melanoma it was 97.3%.

Consider `CCOC(=O)c1ccc2[nH]c(O)c(C(=Nc3ccc(N(C)C(=O)CN4CCN(C)CC4)cc3)c3ccccc3)c2c1`, for which the growth in the assay with DU-145 prostate was -9.05% (active); in the assay on K-562 leukemia it was -20.8% (active); with MALME-3M melanoma it was -88.9% (active); with MDA-MB-231 breast, -72.3% (active); in the assay with RXF 393 renal it was -97.7% (active); with SF-268 CNS, 7.68% (active). Moreover, the growth was -6.29% (active) with SF-295 CNS, -91.1% (active) in the assay with SF-539 CNS, -55.4% (active) with UACC-257 melanoma and -78.5% (active) in the assay on M14 melanoma.

`N#CC1C=CN(CC(N)=O)c2ccc3cccnc3c21` (stereo not given): the growth in the assay on DU-145 prostate was 108%; in the assay with K-562 leukemia, 94.7%; in the assay with MALME-3M melanoma, 97.5%; with MDA-MB-231 breast, 95.5%; in the assay with RXF 393 renal, 114%; in the assay on SF-268 CNS, 105%. Also, the growth with SF-295 CNS was 103%; in the assay with SF-539 CNS, 99.1%; in the assay with UACC-257 melanoma, 89%; with M14 melanoma, 97.7%.

With `CCN1CCN(c2cc(C(=O)Nc3nc(-c4cc(OC)c(OC)c(OC)c4)cs3)cc(C(F)(F)F)c2)CC1`, the growth is 74.9% in the assay on DU-145 prostate; 3.83% (active) in the assay on K-562 leukemia; 69.3% in the assay on MALME-3M melanoma; 47% with MDA-MB-231 breast; 69.3% with RXF 393 renal; 65.1% in the assay with SF-268 CNS. For the same compound, the growth is 83.2% in the assay with SF-295 CNS, 75.6% in the assay with SF-539 CNS, 88.6% in the assay with UACC-257 melanoma and 42.1% in the assay on M14 melanoma.

For the compound `O=C1Nc2ccccc2/C1=C\c1nc(-c2ccccc2)n2ccccc12`, the growth is 86.4% in the assay with DU-145 prostate; 77.2% in the assay on K-562 leukemia; 119% in the assay with MALME-3M melanoma; 60.6% with MDA-MB-231 breast; 78% in the assay with RXF 393 renal; 93.9% in the assay on SF-268 CNS. In addition, the growth in the assay on SF-295 CNS was 97.6%; with SF-539 CNS, 101%; in the assay with UACC-257 melanoma, 124%; with M14 melanoma it was 79.8%.

With `CC1=NN(c2nc(SCC(=O)Nc3nc4ccc(C)cc4s3)nc(-c3ccccc3)c2C#N)C(=O)C1`, the growth in the assay with DU-145 prostate is 113%; with K-562 leukemia, 94.7%; with MALME-3M melanoma, 101%; in the assay with MDA-MB-231 breast, 106%; with RXF 393 renal, 94.9%; with SF-268 CNS, 97.2%. Moreover, the growth in the assay on SF-295 CNS is 103%; in the assay on SF-539 CNS, 90.3%; in the assay with UACC-257 melanoma, 113%; with M14 melanoma it was 109%.

Consider `N=C(N)c1ccc(-c2ccc(-c3cc(Cl)cc(Cl)c3)o2)o1`, for which the growth in the assay on DU-145 prostate is -87.7% (active); with K-562 leukemia it was -59.7% (active); in the assay with MALME-3M melanoma it was -89.6% (active); with MDA-MB-231 breast, -68.2% (active); with RXF 393 renal, -88.8% (active); with SF-268 CNS, -56.4% (active). For the same compound, the growth is -83.5% (active) in the assay with SF-295 CNS, -85% (active) in the assay with SF-539 CNS, -73% (active) with UACC-257 melanoma and -54.1% (active) in the assay with M14 melanoma.

`Cn1c(O)c(C=NCCN=Cc2c(O)n(C)c(=O)n(C)c2=O)c(=O)n(C)c1=O`: the growth with DU-145 prostate was 110%; in the assay on K-562 leukemia, 34.5%; in the assay on MALME-3M melanoma, 90.4%; in the assay on MDA-MB-231 breast, 101%; in the assay with RXF 393 renal, 111%; in the assay on SF-268 CNS, 105%. Besides, the growth in the assay on SF-295 CNS is 101%; in the assay on SF-539 CNS it was 93.9%; with UACC-257 melanoma it was 101%; in the assay with M14 melanoma, 102%.

On to `N#Cc1cnc(NCCc2ccncc2)nc1-n1cnc2ccccc21`, for which the growth with DU-145 prostate is 51.9%; in the assay with K-562 leukemia, 60.9%; in the assay on MALME-3M melanoma, 69%; in the assay on MDA-MB-231 breast, 76.2%; with RXF 393 renal, 52.7%; with SF-268 CNS, 53%. The growth in the assay on SF-295 CNS is 75.1%; in the assay with SF-539 CNS it was 61.3%; in the assay on UACC-257 melanoma it was 102%; in the assay with M14 melanoma, 47.9%.
